PubChem BioAssay AID1159580 (chemical genetic matrix, 2015)
Among all 5,500 compounds or so, about 2,000 (36%) were called active. About 18% were inconclusive and are not listed. Cut-off read from the data, not from the text of the source: active = normalized growth mostly below about 0.91 (no sharp cut-off); inconclusive = no clear call, values can overlap the other calls; inactive = mostly above about 0.92. This is one part of the list.

Experiment: chemical genetic growth profiling, strain panel (AID 1159580);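 note: tested at 20 µM; growth read once vehicle control cultures reached saturation at 30 °C; 1 = growth at the plate median or of vehicle wells; lower values mean less growth of the strain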
Settings: growth OD

Measured: normalized growth

Nc1nc2c(ncn2C2C[C@H](O)[C@@H](CO)O2)c(=O)[nH]1 (stereo partly specified)
inactive: S. cerevisiae deletion strains, locus YAL013W, strain DEP1, stronger effect = lower value 0.995 | S. cerevisiae deletion strains, locus YBR021W, strain FUR4, stronger effect = lower value 1 | S. cerevisiae deletion strains, locus YBR229C, strain ROT2, stronger effect = lower value 0.997 | S. cerevisiae deletion strains, locus YDL035C, strain GPR1, stronger effect = lower value 1.02 | S. cerevisiae deletion strains, locus YDL074C, strain BRE1, stronger effect = lower value 1.02 | S. cerevisiae deletion strains, locus YDL101C, strain DUN1, stronger effect = lower value 1 | S. cerevisiae deletion strains, locus YDL134C, strain PPH21, stronger effect = lower value 1.01 | S. cerevisiae deletion strains, locus YDL185W, strain tfp1, stronger effect = lower value 0.999 | S. cerevisiae deletion strains, locus YDR150W, strain NUM1, stronger effect = lower value 1.02 | S. cerevisiae deletion strains, locus YDR162C, strain NBP2, stronger effect = lower value 1 | S. cerevisiae deletion strains, locus YEL061C, strain CIN8, stronger effect = lower value 0.979 | S. cerevisiae deletion strains, locus YER155C, strain BEM2, stronger effect = lower value 0.994 | S. cerevisiae deletion strains, locus YER167W, strain BCK2, stronger effect = lower value 1.01 | S. cerevisiae deletion strains, locus YGL078C, strain dbp3, stronger effect = lower value 1 | S. cerevisiae deletion strains, locus YGL248W, strain PDE1, stronger effect = lower value 0.996 | S. cerevisiae deletion strains, locus YGR078C, strain PAC10, stronger effect = lower value 1 | S. cerevisiae deletion strains, locus YGR229C, strain SMI1, stronger effect = lower value 1.01 | S. cerevisiae deletion strains, locus YHR030C, strain SLT2, stronger effect = lower value 1.01 | S. cerevisiae deletion strains, locus YHR129C, strain ARP1, stronger effect = lower value 1 | S. cerevisiae deletion strains, locus YIL066C, strain RNR3, stronger effect = lower value 1.03 | S. cerevisiae deletion strains, locus YIL073C, strain SPO22, stronger effect = lower value 1.1 | S. cerevisiae deletion strains, locus YIL125W, strain kgd1, stronger effect = lower value 1.01 | S. cerevisiae deletion strains, locus YJL095W, strain BCK1, stronger effect = lower value 1 | S. cerevisiae deletion strains, locus YJL134W, strain LCB3, stronger effect = lower value 1 | S. cerevisiae deletion strains, locus YJL187C, strain SWE1 (second series), stronger effect = lower value 1.01 | S. cerevisiae deletion strains, locus YJR043C, strain POL32, stronger effect = lower value 1 | S. cerevisiae deletion strains, locus YJR075W, strain HOC1, stronger effect = lower value 0.992 | S. cerevisiae deletion strains, locus YKL009W, strain mrt4, stronger effect = lower value 1.02 | S. cerevisiae deletion strains, locus YKL068W, stronger effect = lower value 1.01 | S. cerevisiae deletion strains, locus YKL085W, strain MDH1 (second series), stronger effect = lower value 1.01 | S. cerevisiae deletion strains, locus YKL085W, strain MDH1, stronger effect = lower value 1.01 | S. cerevisiae deletion strains, locus YKL190W, strain CNB1, stronger effect = lower value 1 | S. cerevisiae deletion strains, locus YLR039C, strain RIC1, stronger effect = lower value 1.02 | S. cerevisiae deletion strains, locus YLR058C, strain SHM2, stronger effect = lower value 1 | S. cerevisiae deletion strains, locus YLR262C, strain YPT6, stronger effect = lower value 1.08 | S. cerevisiae deletion strains, locus YLR330W, strain CHS5, stronger effect = lower value 0.995 | S. cerevisiae deletion strains, locus YLR342W, strain FKS1 (second series), stronger effect = lower value 1.04 | S. cerevisiae deletion strains, locus YML016C, strain PPZ1, stronger effect = lower value 1.01 | S. cerevisiae deletion strains, locus YMR263W, strain SAP30, stronger effect = lower value 1.01 | S. cerevisiae deletion strains, locus YMR307W, strain GAS1, stronger effect = lower value 1.01 | S. cerevisiae deletion strains, locus YNL067W, strain RPL9B, stronger effect = lower value 1.01 | S. cerevisiae deletion strains, locus YNL128W, strain TEP1, stronger effect = lower value 1 | S. cerevisiae deletion strains, locus YNL153C, strain GIM3, stronger effect = lower value 1.01 | S. cerevisiae deletion strains, locus YNL233W, strain BNI4, stronger effect = lower value 1 | S. cerevisiae deletion strains, locus YNL250W, strain rad50, stronger effect = lower value 1.02 | S. cerevisiae deletion strains, locus YNL271C, strain bni1, stronger effect = lower value 1.02 | S. cerevisiae deletion strains, locus YNL298W, strain CLA4, stronger effect = lower value 1.03 | S. cerevisiae deletion strains, locus YNL322C, strain KRE1, stronger effect = lower value 1 | S. cerevisiae deletion strains, locus YOL006C, strain TOP1, stronger effect = lower value 1.04 | S. cerevisiae deletion strains, locus YOR061W, strain CKA2, stronger effect = lower value 0.998 | S. cerevisiae deletion strains, locus YOR069W, strain VPS5, stronger effect = lower value 1 | S. cerevisiae deletion strains, locus YOR184W, strain ser1, stronger effect = lower value 1.02 | S. cerevisiae deletion strains, locus YPL055C, strain LGE1, stronger effect = lower value 0.976 | S. cerevisiae deletion strains, locus YPL241C, strain CIN2, stronger effect = lower value 0.98 | S. cerevisiae deletion strains, locus YPR141C, strain kar3, stronger effect = lower value 1.02 | S. cerevisiae strains, strain wild type, stronger effect = lower value 0.984
active: S. cerevisiae deletion strains, locus YCL029C, strain bik1, stronger effect = lower value 0.573 | S. cerevisiae deletion strains, locus YDL192W, strain arf1, stronger effect = lower value 0.179 | S. cerevisiae deletion strains, locus YDR101C, strain arx1, stronger effect = lower value 0.447 | S. cerevisiae deletion strains, locus YDR318W, strain mcm21, stronger effect = lower value 0.322 | S. cerevisiae deletion strains, locus YDR388W, stronger effect = lower value 0.162 | S. cerevisiae deletion strains, locus YDR502C, strain sam2, stronger effect = lower value 0.359 | S. cerevisiae deletion strains, locus YER110C, stronger effect = lower value 0.627 | S. cerevisiae deletion strains, locus YGL086W, strain mad1, stronger effect = lower value 0.357 | S. cerevisiae deletion strains, locus YGR135W, strain pre9, stronger effect = lower value 0.328 | S. cerevisiae deletion strains, locus YGR252W, strain gcn5, stronger effect = lower value 0.352 | S. cerevisiae deletion strains, locus YHR079C, strain IRE1 (second series), stronger effect = lower value 0.446 | S. cerevisiae deletion strains, locus YHR094C, strain hxt1, stronger effect = lower value 0.456 | S. cerevisiae deletion strains, locus YHR200W, strain rpn10, stronger effect = lower value 0.357 | S. cerevisiae deletion strains, locus YIR030C, strain dcg1, stronger effect = lower value 0.46 | S. cerevisiae deletion strains, locus YJL168C, strain set2, stronger effect = lower value 0.527 | S. cerevisiae deletion strains, locus YKR001C, strain vps1, stronger effect = lower value 0.189 | S. cerevisiae deletion strains, locus YLR102C, strain apc9, stronger effect = lower value 0.543 | S. cerevisiae deletion strains, locus YLR268W, strain sec22, stronger effect = lower value 0.406 | S. cerevisiae deletion strains, locus YLR371W, strain rom2, stronger effect = lower value 0.391 | S. cerevisiae deletion strains, locus YLR418C, strain cdc73, stronger effect = lower value 0.261 | S. cerevisiae deletion strains, locus YML032C, strain rad52, stronger effect = lower value 0.408 | S. cerevisiae deletion strains, locus YML124C, strain tub3, stronger effect = lower value 0.554 | S. cerevisiae deletion strains, locus YMR078C, strain ctf18, stronger effect = lower value 0.852 | S. cerevisiae deletion strains, locus YMR223W, strain ubp8, stronger effect = lower value 0.315 | S. cerevisiae deletion strains, locus YNL307C, strain MCK1, stronger effect = lower value 0.222 | S. cerevisiae deletion strains, locus YNR052C, strain pop2, stronger effect = lower value 0.137 | S. cerevisiae deletion strains, locus YOL012C, strain htz1 2.5 [resistant] | S. cerevisiae deletion strains, locus YOL147C, strain pex11, stronger effect = lower value 0.451 | S. cerevisiae deletion strains, locus YOR136W, strain idh2, stronger effect = lower value 0.531 | S. cerevisiae deletion strains, locus YOR144C, strain elg1, stronger effect = lower value 0.619 | S. cerevisiae deletion strains, locus YOR316C, strain cot1, stronger effect = lower value 0.416 | S. cerevisiae deletion strains, locus YPR119W, strain clb2, stronger effect = lower value 0.645 | S. cerevisiae deletion strains, locus YPR163C, strain tif3, stronger effect = lower value 0.37 | S. cerevisiae deletion strains, locus YPR167C, strain met16, stronger effect = lower value 0.33 | S. cerevisiae deletion strains, strain wtn01, stronger effect = lower value 0.229
